# From ChEMBL document CHEMBL3988442, “University of Dundee, Small-Polar-MMV Screening Library” (2021)
# Out of some 69,000 compounds screened, about 1,000 (1.4%) showed an effect of 50% or more. What follows is part of a selection rich in strong results, with near analogues and random picks from the rest.
# Tested on: Leishmania donovani
# Assay: Leishmania intramacrophage assay
# Type: functional, organism-based
# Parameters: scale not given: in the data most compounds retested in dose-response had high values
smiles,measurement,setting,value
Cn1cc(CN2CC[C@@H]3[C@@H](CCC(=O)N3CC3CCNCC3)C2)cn1,Percent Effect,"30.3 µM, […]",16.61%
CCn1c(N)nc2cc(C(=O)N3Cc4ccccc4C3)cnc21,Percent Effect,"30.3 µM, […]",1.909%
CC(=O)N1CCC2(CC1)CN(C(=O)[C@@H]1CSCN1)c1ccc(Cl)cc12.O=C(O)C(F)(F)F,Percent Effect,"30.3 µM, […]",42.29%
CNS(=O)(=O)c1cccc(CNc2ccc(C(F)(F)F)nn2)c1,Percent Effect,"30 µM, 30.03 µM",12.97%
NC(=O)CSCC(=O)NCC1CCCC1,Percent Effect,"30.3 µM, […]",12%
Cc1ccccc1OCC1CCCN(C(=O)CN(C)C2CCNCC2)C1 (configuration not stated),Percent Effect,"30.3 µM, […]",83.48%
O=C1CC(c2cccnc2)c2c(c(C(=O)O)cn2-c2cccc(F)c2)N1 (configuration not stated),Percent Effect,"30.3 µM, […]",52.29%
COCc1noc(CCNc2ncnc3c2CCNCC3)n1,Percent Effect,"30.3 µM, […]",2.148%
O=S(=O)(c1ccccc1)N1CCC2(CCCN2Cc2ccc(Cl)cc2)C1 (configuration not stated),Percent Effect,"30.3 µM, […]",36.08%
Cl.c1cc(CC2CCCNC2)nc(NCCc2cnccn2)c1 (configuration not stated),Percent Effect,"30.3 µM, […]",2.895%
O=C(Nc1cccc(N2CCN(CC3CC3)CC2)c1)N1CCCC1,Percent Effect,"30.3 µM, […]",55.96%
Cc1c(C)n(Cc2ccncc2)c2nc3c(c(N)c12)CCCCCC3,Percent Effect,"30.3 µM, […]",6.52%
CS(=O)(=O)N1C[C@H]2N(c3ncccn3)CCC[C@@]2(C(=O)NCC2CC2)C1,Percent Effect,"30.3 µM, […]",51.67%
Cc1nc(C2CCCNC2)cc(N(C)CCc2cn[nH]c2)n1 (configuration not stated),Percent Effect,"30.3 µM, […]",29.46%
CCSCC(C)NCc1ccccc1-n1ccnc1 (configuration not stated),Percent Effect,"30.3 µM, […]",-5.681%
CO[C@H]1[C@@H]2CC[C@H]1CN(c1nc(C)nc3sccc13)C2,Percent Effect,"30.3 µM, […]",56.76%
CNC(=O)c1cc2c(nc1NCC1CC1)CCNCC2,Percent Effect,"30.3 µM, […]",-29.9%
CCNC(=O)[C@@H]1C[C@H](N)CN1Cc1ccc(-c2cc[nH]n2)o1,Percent Effect,"30.3 µM, […]",11.56%
CN(C)CCOCC1CN(Cc2ccsc2)Cc2ccnn2C1.O=C(O)C(F)(F)F.O=C(O)C(F)(F)F.O=C(O)C(F)(F)F (configuration not stated),Percent Effect,"30 µM, 30.03 µM",9.716%
CS(=O)(=O)CCNC(=O)N1CC2(CCCC2)c2ccccc21,Percent Effect,"30.3 µM, […]",0.5956%
CC(O)CN1CCN(C(=O)c2ccc3c(c2)COC3)CC1 (configuration not stated),Percent Effect,"30 µM, 30.03 µM",9.428%
O=C1CCCc2[nH]c(=O)c(C(=O)N3CCc4ccccc4C3)cc21,Percent Effect,"30.3 µM, […]",0.8668%
Cc1ncc(CN(C)C2CCCN(CCc3ccccc3)C2)n1C (configuration not stated),Percent Effect,"30.3 µM, […]",22.06%
Cc1ccc(S(=O)(=O)N2CCN(CCC(N)=O)CC2)s1,Percent Effect,"30.3 µM, […]",13.04%
Clc1ccc2nc(N3CCC(NCCCC4CCOC4)CC3)sc2c1 (configuration not stated),Percent Effect,"30.3 µM, […]",61.31%
COc1cccc(CNC(=O)c2cc(C)nc(N3CCCC3)n2)c1,Percent Effect,"30.3 µM, […]",4.164%
COCCN1CC[C@H]2CN(Cc3ccc(C)s3)C[C@@H]2C1=O.O=C(O)C(F)(F)F,Percent Effect,"30.3 µM, […]",-9.099%
CC(Cc1cccc(F)c1)C(=O)NS(=O)(=O)c1ccc(F)cc1 (configuration not stated),Percent Effect,"30.3 µM, […]",5.076%
CC(CN1CCOCC1)NC(=O)c1cccc2cn[nH]c12 (configuration not stated),Percent Effect,"30.3 µM, […]",18.62%
CN(C)C(=O)c1cc2ncc(C(=O)NC3CCCC3)cc2n1C,Percent Effect,"30.3 µM, […]",-2.053%
Cc1ncccc1CNC1CCCN(Cc2noc(C3CC3)n2)C1 (configuration not stated),Percent Effect,30 µM,51.55%
Cc1ccc(CNC2CCCN(Cc3noc(C4CC4)n3)C2)s1 (configuration not stated),Percent Effect,30 µM,1.737%
Cc1ccsc1CNC1CCCN(Cc2noc(C3CC3)n2)C1 (configuration not stated),Percent Effect,30 µM,29.68%
CCc1cc(N2CCC(Nc3ccc(Cl)cn3)CC2)ncn1,Percent Effect,"30.3 µM, […]",39.5%
Cc1ccc(N2CCCC(NCc3ccc(C)o3)C2)nn1 (configuration not stated),Percent Effect,"30 µM, 30.03 µM",1.465%
CCc1cc(N2CCC(NCc3ccc(C)o3)CC2)ncn1,Percent Effect,"30.3 µM, […]",57.16%
COc1c(CNCCNC(=O)c2ccccc2)c(C)nn1C.Cl,Percent Effect,30 µM,37.81%
Cc1nc(C)n(CC2CCCCN2CCOc2cccc(C#N)c2)n1 (configuration not stated),Percent Effect,30 µM,14.77%
Cc1noc(C(C)N2CCN(c3ncnc4ccccc34)CC2)n1 (configuration not stated),Percent Effect,"30.3 µM, […]",-13.38%
CCc1noc(C(C)N2CCN(c3ncnc4sccc34)CC2)n1 (configuration not stated),Percent Effect,"30.3 µM, […]",17.92%
Cc1noc(C(C)N2CCN(c3ncnc4sccc34)CC2)n1 (configuration not stated),Percent Effect,"30.3 µM, […]",61.64%
Cc1cnn(C2CCCN(C(=O)c3cc[nH]n3)C2)c1 (configuration not stated),Percent Effect,"30.3 µM, […]",9.905%
CCC(CN1CCCCC1)NC(=O)C1(c2ccc(F)cc2)CC1.O=C(O)CC(O)(CC(=O)O)C(=O)O (configuration not stated),Percent Effect,"30.3 µM, […]",18.07%
CCC(CN1CCCC1)NC(=O)C1(c2ccc(F)cc2)CC1 (configuration not stated),Percent Effect,"30.3 µM, […]",52.84%
CCC(CN1CCCC1)NC(=O)C1(c2cccc(F)c2)CC1.O=C(O)CC(O)(CC(=O)O)C(=O)O (configuration not stated),Percent Effect,"30.3 µM, […]",43.99%
COCCCN1CCCN(C(C)c2nc(C3CC3)no2)CC1 (configuration not stated),Percent Effect,"30 µM, 30.03 µM",35.53%
CCOc1ccc(C(=O)N(C)Cc2nccn2CC(F)(F)F)cc1,Percent Effect,"30.3 µM, […]",3.454%
CCC(C)c1ccc(NC(=O)C2CCN(C(=O)N(C)C)CC2)cc1 (configuration not stated),Percent Effect,"30.3 µM, […]",18.48%
CCOc1ccnc(N2CCN(C(=O)c3ccncc3)CC2)n1,Percent Effect,30 µM,-11.04%
Cn1cc(CN2CCC3(CC2)CC(c2ccncc2)C(=O)N3)cn1.O=C(O)C(F)(F)F.O=C(O)C(F)(F)F (configuration not stated),Percent Effect,"30 µM, 30.03 µM",3.212%
Cc1nc[nH]c1CN(C)CC1CCCN(CCc2ccc(Cl)cc2)C1 (configuration not stated),Percent Effect,"30 µM, 30.03 µM",95.69%
COc1ccccc1CCN1CCCC(CN(C)Cc2cc(C)n[nH]2)C1 (configuration not stated),Percent Effect,"30.3 µM, […]",19.41%
CN(Cc1cccc(O)c1)CC1CCCN(CCc2ccc(Cl)cc2)C1 (configuration not stated),Percent Effect,"30 µM, 30.03 µM",95.8%
COc1ccc(CCN2CCCC(CN(C)Cc3[nH]cnc3C)C2)cc1 (configuration not stated),Percent Effect,"30.3 µM, […]",-2.681%
Cc1nc[nH]c1CN1CCC(C2CCN(CCc3ccccc3)C2)CC1 (configuration not stated),Percent Effect,"30.3 µM, […]",22.99%
Cc1nc(C)n(CC2CCCN(CCc3ccncc3)C2)n1 (configuration not stated),Percent Effect,"30 µM, 30.03 µM",27.42%
CCN(CC1CCCN(CCc2cccc(OC)c2)C1)C(=O)CN(C)C (configuration not stated),Percent Effect,"30.3 µM, […]",48.28%
Cc1cc(CN2CCC(C3CCN(CCc4ccccc4)C3)CC2)[nH]n1 (configuration not stated),Percent Effect,"30.3 µM, […]",16.23%
CCOCCC(=O)N(C)Cc1noc(C(C)C)n1,Percent Effect,"30.3 µM, […]",0.5615%
COc1cccc(OCC2CCCN(C(=O)c3ncc(F)cc3F)C2)c1 (configuration not stated),Percent Effect,"30.3 µM, […]",9.755%
Cc1ccc(-c2cnnc(N3CCCC3c3nonc3C)n2)o1 (configuration not stated),Percent Effect,"30.3 µM, […]",17.41%
Cc1ccc(OCC(=O)Nc2ncccc2OC(F)F)cc1,Percent Effect,"30.3 µM, […]",23.14%
Cc1ccc(C(=O)NCCCNc2ccc(C(F)(F)F)cn2)cc1,Percent Effect,30 µM,23.85%
Cc1noc(CN2CCN(C(=O)N(C)C)CC2)n1,Percent Effect,30 µM,8.701%
COc1cccc2c1OCC(NC(=O)NCCC(N)=O)C2 (configuration not stated),Percent Effect,"30.3 µM, […]",-3.86%
CC1CCC(NCCCN2CCOCC2)CC1 (configuration not stated),Percent Effect,"30.3 µM, […]",41.59%
Cc1ccc(C)c(-n2ncc(C(=O)NCC3COC(C)(C)O3)c2N)c1 (configuration not stated),Percent Effect,"30.3 µM, […]",6.712%
CC1CCN(c2ccc(CNC(=O)NCCn3ccnc3)cn2)CC1,Percent Effect,"30.3 µM, […]",-10.4%
c1cn(Cc2ccc(N3CCCN(C4CCCC4)CC3)nc2)cn1,Percent Effect,"30.3 µM, […]",60.72%
CN(CC1CCN(c2ccccc2)C1)c1ccc(Cn2ccnc2)cn1 (configuration not stated),Percent Effect,"30.3 µM, […]",-5.433%
c1csc(CN2CCCN(c3ccc(Cn4ccnc4)cn3)CC2)c1,Percent Effect,"30.3 µM, […]",43.35%
Fc1ccc(N2CCCN(c3ccc(Cn4ccnc4)cn3)CC2)cc1,Percent Effect,"30.3 µM, […]",41.56%
OC1CCN(C2CCN(c3ccc(Cn4ccnc4)cn3)CC2)CC1,Percent Effect,"30.3 µM, […]",61.02%
CC(=O)NC1CCN(C(=O)c2cnc(COc3ccccc3)nc2O)C1 (configuration not stated),Percent Effect,"30.3 µM, […]",6.861%
Cc1ccc(CN2CCc3onc(COc4cccnc4)c3C2)s1.O=C(O)C(F)(F)F.O=C(O)C(F)(F)F,Percent Effect,"30.3 µM, […]",-45.52%
O=S(=O)(NCc1ccnc(-n2ccnc2)c1)c1cncc(Cl)c1,Percent Effect,"30.3 µM, […]",-18.27%
COCCNC(=O)Cn1cc(OCc2ccc(F)cc2)c(=O)cc1CO,Percent Effect,"30.3 µM, […]",27.19%
CO[C@@H]1CCN(c2nnc(C)s2)C[C@@H]1Cc1ccccc1.O=C(O)C(F)(F)F,Percent Effect,"30.3 µM, […]",9.959%
Cc1nnc(N2CC[C@@H](OCC3CC3)[C@@H](Cc3ccccc3)C2)s1.O=C(O)C(F)(F)F,Percent Effect,"30.3 µM, […]",35.34%
Cc1nnc(N2CC[C@H](OCC3CC3)[C@@H](Cc3ccccc3)C2)s1.O=C(O)C(F)(F)F,Percent Effect,"30 µM, 30.03 µM",51.69%
O=C(Nc1cnccn1)[C@@H]1COC[C@H]2CN(C3CCC3)C[C@H]21.O=C(O)C(F)(F)F,Percent Effect,"30.3 µM, […]",-10.65%
CCc1nnc(Nc2cccc(C3CCN(CCO)CC3)n2)s1,Percent Effect,"30 µM, 30.03 µM",20.13%
